Laboratory results from PubChem BioAssay AID1159580 (chemical genetic matrix, 2015).
Values joined by “and” are separate entries in the source; they are usually repeats but may differ in a detail not shown here. Equal entries are not always repeated. The campaign covered roughly 5,500 compounds. About 2,000 (36%) were called active. About 18% were inconclusive and are not listed. No stated cut-off is given here; in the data, active means normalized growth mostly below about 0.91 (no sharp cut-off); inconclusive means no clear call, values can overlap the other calls; inactive means mostly above about 0.92. Some of the results follow. *1 amine or outer side, *2 acyl side, *3 side chain or, on linkers, in order; H or OH if unused. Where a SMILES comes first, the peptide text is derived from it. Bridges are numbered along the chain shown (N, C = ends). [ ]: non-standard residue; d: D form. The star is where a group is joined. ξ: configuration not given here. ΔAla(E,3-NHCONH2) = NC(=O)N/C=C(/N)C(=O)O; X2 = NC1=NCCC(C(N[*:1])C(=O)[*:2])N1; ξβ3hOrn = NCCCC(N)CC(=O)*; Dap = NC[CH](N)C(=O)O

Test: chemical genetic growth profiling, strain panel (AID 1159580);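 further: tested at 20 µM; growth read once vehicle control cultures reached saturation at 30 °C; 1 = growth at the plate median or of vehicle wells; lower values mean less growth of the strain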
Conditions: S. cerevisiae deletion strains, growth OD

Measured: normalized growth

NCCCC(N)CC(=O)NCC1NC(=O)C(CO)NC(=O)C(N)CNC(=O)C(C2CCN=C(N)N2)NC(=O)/C(=C\NC(N)=O)NC1=O (stereo not drawn) (H-[Dap]S[Dap](ξβ3hOrn)[ΔAla(E,3-NHCONH2)][X2]; lactam 1-C; configuration not given here)
inactive: locus YAL013W, strain DEP1, active compounds read low 0.999 | locus YAL021C, strain ccr4, active compounds read low 1.01 | locus YAL026C, strain drs2, active compounds read low 0.994 | locus YAL030W, strain snc1, active compounds read low 1.03 | locus YBL061C, strain skt5, active compounds read low 1.02 | locus YBR009C, strain hhf1, active compounds read low 0.975 | locus YBR021W, strain FUR4, active compounds read low 0.997 | locus YBR023C, strain chs3, active compounds read low 1.01 | locus YBR171W, strain sec66, active compounds read low 1.02 | locus YBR229C, strain ROT2, active compounds read low 1.01 | locus YBR231C, strain swc5, active compounds read low 1.05 | locus YBR279W, strain paf1, active compounds read low 1.01 | locus YCL011C, strain gbp2, active compounds read low 0.984 | locus YCL016C, strain dcc1, active compounds read low 0.989 | locus YCL029C, strain bik1, active compounds read low 1.03 | locus YCL069W, strain vba3, active compounds read low 1.01 | locus YCR088W, strain abp1, active compounds read low 1.02 | locus YDL005C, strain med2, active compounds read low 0.994 | locus YDL035C, strain GPR1, active compounds read low 1.01 | locus YDL040C, strain nat1, active compounds read low 1.01 | locus YDL074C, strain BRE1, active compounds read low 1.02 | locus YDL101C, strain DUN1, active compounds read low 1 | locus YDL185W, strain tfp1, active compounds read low 1.03 | locus YDL192W, strain arf1, active compounds read low 0.998 | locus YDR001C, strain nth1, active compounds read low 0.999 | locus YDR069C, strain doa4, active compounds read low 1.03 | locus YDR101C, strain arx1, active compounds read low 1.02 | locus YDR137W, strain rgp1, active compounds read low 0.991 | locus YDR159W, strain sac3, active compounds read low 0.975 | locus YDR162C, strain NBP2, active compounds read low 1.01 | locus YDR195W, strain ref2 1.05 | locus YDR297W, strain sur2, active compounds read low 1.03 | locus YDR318W, strain mcm21, active compounds read low 1.02 | locus YDR334W, strain swr1, active compounds read low 1 | locus YDR335W, strain msn5, active compounds read low 1.02 | locus YDR388W, active compounds read low 1.01 | locus YDR392W, strain spt3, active compounds read low 0.928 | locus YDR502C, strain sam2, active compounds read low 1.01 | locus YEL003W, strain gim4, active compounds read low 1.04 | locus YEL037C, strain rad23, active compounds read low 1.02 | locus YEL061C, strain CIN8 (second series), active compounds read low 1.02 | locus YEL061C, strain CIN8, active compounds read low 0.997 | locus YER015W, strain faa2, active compounds read low 1.01 | locus YER016W, strain bim1, active compounds read low 0.993 | locus YER110C, active compounds read low 1.02 | locus YER111C, strain swi4, active compounds read low 0.999 | locus YER155C, strain BEM2 (second series), active compounds read low 1 | locus YER155C, strain BEM2, active compounds read low 1 | locus YER167W, strain BCK2, active compounds read low 0.996 | locus YFR010W, strain ubp6, active compounds read low 1.05 | locus YGL078C, strain dbp3, active compounds read low 1.02 | locus YGL086W, strain mad1, active compounds read low 0.997 | locus YGL167C, strain pmr1, active compounds read low 1.02 | locus YGL173C, strain kem1, active compounds read low 1.04 | locus YGL227W, strain vid30, active compounds read low 1.01 | locus YGL240W, strain doc1, active compounds read low 1.06 | locus YGL248W, strain PDE1, active compounds read low 1.01 | locus YGL253W, strain hxk2, active compounds read low 0.984 | locus YGR078C, strain PAC10, active compounds read low 1.01 | locus YGR135W, strain pre9, active compounds read low 1.04 | locus YGR229C, strain SMI1, active compounds read low 1.02 | locus YGR252W, strain gcn5, active compounds read low 0.993 | locus YHR013C, strain ard1, active compounds read low 1.03 | locus YHR027C, strain rpn1, active compounds read low 1.01 | locus YHR030C, strain SLT2, active compounds read low 1 and 1.03 | locus YHR079C, strain IRE1 (second series), active compounds read low 1.02 | locus YHR079C, strain IRE1, active compounds read low 1.03 | locus YHR094C, strain hxt1, active compounds read low 1.01 | locus YHR129C, strain ARP1, active compounds read low 0.999 | locus YHR142W, strain chs7, active compounds read low 1.01 | locus YHR200W, strain rpn10, active compounds read low 1.02 | locus YIL066C, strain RNR3, active compounds read low 1.01 | locus YIL073C, strain SPO22, active compounds read low 1.08 | locus YIL125W, strain kgd1, active compounds read low 1.01 | locus YIR030C, strain dcg1, active compounds read low 1.01 | locus YJL092W, strain hpr5, active compounds read low 1.03 | locus YJL095W, strain BCK1 (second series), active compounds read low 1.03 | locus YJL095W, strain BCK1, active compounds read low 1.01 and 1.04 | locus YJL115W, strain asf1, active compounds read low 1.02 | locus YJL129C, strain trk1, active compounds read low 1.01 | locus YJL134W, strain LCB3, active compounds read low 1.01 | locus YJL154C, strain vps35, active compounds read low 1.01 | locus YJL164C, strain tpk1, active compounds read low 1 | locus YJL166W, strain qcr8, active compounds read low 1.04 | locus YJL168C, strain set2, active compounds read low 1.01 | locus YJL187C, strain SWE1 (second series), active compounds read low 1.01 | locus YJR043C, strain POL32, active compounds read low 1.01
